Sampled rows, rich in hits. Any-hit rate of the full collection: about 7.3%.
Tau fibril FP = blocks human tau fibril formation measured by polarization | 280,000 compounds, 0.39% hits | K18 P301L tau heparin fibrillization, Alexa594 FP, 6 h | Potency, µM (doses to about 57.7 µM), inactives show top-dose activity, negative = inhibition, usual class: inhibitors | P10636; note: nearly all actives have a fitted effect of over 55% in size
Target sequence (P10636 561-689 P618L limits assumed): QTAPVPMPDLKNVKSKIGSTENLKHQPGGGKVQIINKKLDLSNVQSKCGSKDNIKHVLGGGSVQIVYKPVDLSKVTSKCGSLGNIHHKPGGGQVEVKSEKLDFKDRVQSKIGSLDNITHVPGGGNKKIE
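FP of Alexa 594-tau after heparin (20 uM) induction. Substrate: human K18 P301L, 15 uM unlabeled, 0.24 uM labeled. Buffer 100 mM sodium acetate pH 7. 6 hr, 37 C.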
RORg inh = blocks mouse ROR gamma transcriptional activity. P51450. Drosophila S2 Gal4-RORgamma UAS-luciferase reporter, 20 h. Potency, µM (top dose mostly 53.6 µM), for inactives: at the top dose activity change, negative = inhibition, actives largely listed as inhibitors. 310,000 compounds, 5.4% hits. AID 2551; note: nearly all actives have a fitted effect of over 60% in size
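Luciferase reporter read in Schneider cells carrying Gal4-RORγ (mouse) and UAS-Photinus luciferase; cells given compound 1 h before 700 uM copper sulfate induction, then incubated 20 h at ambient temperature.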
Tau fibril ThT = blocks human tau fibril formation measured by thioflavin T | P10636 | recombinant tau K18 P301L, heparin-induced fibrillization, ThT fluorescence | Potency, µM (highest dose often 57.4 µM), for the others: top-dose activity, negative = inhibition, hits mostly inhibitors | 270,000 compounds, 2.1% hits | AID 1460; note: nearly all actives have a fitted effect of over 55% in size
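Using a mix of unlabeled (15 uM) and Alexa 594-labeled (0.24 uM) tau K18 P301L, heparin-triggered fibrillization over 6 hr at 37 C was scored by ThT fluorescence.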
VP16 counter = Gal4-VP16 reporter inhibition counter-screen; Drosophila S2 Gal4-VP16 UAS-luciferase, luminescence, 20 h; Potency, µM (highest dose often 53.6 µM), inactives show top-dose activity, negative = inhibition, most hits filed as inhibitors; 310,000 compounds, 3.5% hits; AID 2546;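 note: Gal4-VP16 expression switched on by copper sulfate through the metallothionein promoter; nearly all actives have a fitted effect of over 50% in size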
Tau fluor counter = counter-screen for tau fibril formation inhibitors. tau K18 P301L Alexa594 fluorescence, heparin fibrillization. Potency, µM (doses to about 57.7 µM), for inactives: at the top dose activity change, negative = decrease. 280,000 compounds, 0.93% hits; note: nearly all actives have a fitted effect of over 55% in size
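Human tau K18 P301L (15 uM unlabeled, 0.24 uM Alexa 594-labeled) in 100 mM sodium acetate pH 7 with 20 uM heparin, 6 hr at 37 C. ThT 30 uM added, 1 hr ambient; Alexa 594 FP and total fluorescence read at 555/632 nm.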
Active calls of the source: *; [ ] = another dose, or the depositor's remark. Calls come from the whole dose curve; as a rule, active = well fitted curve in the direction sought with a large enough effect; inconclusive = small, poorly fitted or top-dose-only effect, or another doubt; inactive = no such curve, though single readings can be large; an effect the other way counts as inactive or inconclusive. % is set by controls: 0 for no effect and ±100 for the full control effect; potency is the fitted concentration of half-maximal effect.

`CCc1ccc(NC(=O)N(Cc2ccco2)C(C)c2cccs2)cc1` (configuration not stated) gave Tau fibril FP -3.8%, RORg inh inconclusive, Tau fibril ThT inconclusive, VP16 counter -2.6% and Tau fluor counter -15.7%.
`Cc1cccc(C)c1Nc1nc2ccccc2o1` gave Tau fibril FP 1.4%, RORg inh 15.8µM*, Tau fibril ThT -11.7%, VP16 counter inconclusive and Tau fluor counter 0.4%.
Screening COc1ccccc1Nc1c2c(nc3ccc(NC(=O)c4cccc(F)c4)cc13)CCCC2 returned Tau fibril FP -9.7%, Tau fibril ThT inconclusive and Tau fluor counter inconclusive.
`COc1ccccc1-n1cc(-c2ccccc2)c2c(=S)nc[nH]c21` gave RORg inh 1µM* and VP16 counter 1µM*.
For CNC(=S)NNC(=O)c1cc(-c2cccnc2)nc2ccccc12 the results were RORg inh 7.08µM* and VP16 counter 15.8µM*.
